# Measured values published in PubChem BioAssay (NCI).
# Compounds without any hit were thinned out: in the full panel of roughly 83,000, 20% have a hit.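 Method: cells in 96-well plates; compound added at one concentration; 48 h incubation; percent growth measured; values under 10 scored active.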 Activity calls are given as the source filed them.
# Tested on: MDA-MB-435 melanoma
# Experiment: NCI-60 one-dose screen, 48 h (100 = growth as untreated, 0 = no growth, -100 = all killed)
# Conditions: 10 µM unless noted
row,SMILES,growth
1,NC(=O)NN=C(C1CC1)C1CC1,105% (inactive)
2,Clc1ccc(CCC(Cn2ccnc2)Sc2c(Cl)cccc2Cl)cc1 (stereo not drawn),53.9% (inactive)
3,c1ccc(-c2nn[nH]n2)c(-c2ccc(CN3CCN(c4nsc5ccccc45)CC3)cc2)c1,92.2% (inactive)
4,COC1CC2CCC(C)C(O)(O2)C(=O)C(=O)N2CCCCC2C(=O)OC(C(C)CC2CCC(O)C(OC)C2)CC(=O)C(C)C=C(C)C(O)C(OC)C(=O)C(C)CC(C)/C=C/C=C/C=C1C (stereo not drawn),43.6% (inactive)
5,O=C(/C=C/c1ccc(Cl)cc1)c1ccccc1,97% (inactive)
6,O=C1OCCCCCCCCCC#Cc2ccccc21,104% (inactive)
7,O=C(OC[C@H]1O[C@H](OC(=O)c2cc(O)c(O)c(OC(=O)c3cc(O)c(O)c(O)c3)c2)[C@H](OC(=O)c2cc(O)c(O)c(OC(=O)c3cc(O)c(O)c(O)c3)c2)[C@@H](OC(=O)c2cc(O)c(O)c(OC(=O)c3cc(O)c(O)c(O)c3)c2)[C@@H]1OC(=O)c1cc(O)c(O)c(OC(=O)c2cc(O)c(O)c(O)c2)c1)c1cc(O)c(O)c(OC(=O)c2cc(O)c(O)c(O)c2)c1,8.23% (active)
8,NC(N)=N/N=C(/c1ccccc1)c1ccc(Cl)cc1,-54.4% (active)
9,CC1(C)OC(=O)C(=Cc2ccccc2Br)C(=O)O1,98% (inactive)
10,CCOC(=O)/C(=C/c1ccccc1)C(=O)c1ccccc1,50.8% (inactive)
11,Cc1c(NCc2nnc3n(Cc4ccccc4)c(=O)c4c5c(sc4n23)CCCC5)c(=O)n(-c2ccccc2)n1C,73.5% (inactive)
12,C/C(=N/N=C(N)N)c1ccc(N)cc1,49% (inactive)
13,COc1cc2c(-c3nc4cc(Cl)c(F)cc4s3)cc(=O)oc2c(C)c1OC,-57.8% (active)
14,Cn1c(=O)c2nc(SCc3ccccc3)n(C)c2n(C)c1=O,113% (inactive)
15,O=C(/C(=C/c1ccc([N+](=O)[O-])cc1)c1ccccc1)c1ccccc1,10.9% (inactive)
16,CC(C)(C)c1ccc(C(O)CCCN2CCC(C(O)(c3ccccc3)c3ccccc3)CC2)cc1 (stereo not drawn),-93.2% (active)
17,CCCCc1nc(Cl)c(CO)n1Cc1ccc(-c2ccccc2-c2nn[nH]n2)cc1,96.5% (inactive)
18,CCCCN(CCCC)CCCOC(=O)c1ccc(N)cc1,-3.25% (active)
19,CO[C@H]1CC(O[C@@H]2/C(C)=C/C[C@@H]3C[C@@H](C[C@]4(CC[C@H](C)[C@@H](C5CCCCC5)O4)O3)OC(=O)[C@@H]3C=C(C)/C(=N/O)[C@H]4OC/C(=C\C=C\[C@@H]2C)[C@]43O)O[C@@H](C)C1O (stereo partly drawn),-86.1% (active)

row,SMILES,growth
1,Cc1cc2c(C#N)n3c(c2cc1C)C(=O)C(c1ccccc1)Oc1ccccc1-3 (stereo not drawn),0.71% (active)
2,Cc1ccc(C(C)C)cc1NC(=O)Nc1ccc([N+](=O)[O-])cc1,11% (inactive)
3,CC/C=C\C=C/C(=O)N/C=C/CC1Cc2cccc(O)c2C(=O)O1 (stereo not drawn),-52.1% (active)
4,Cc1cc(N2CCOCC2)nc(N2CCOCC2)n1,96.4% (inactive)
5,COc1cc(OC)c2cc(C(=O)O)c(=O)oc2c1,76.8% (inactive)
6,COc1cc(/C=C/C(=O)c2c(-c3ccc(F)cc3)nc3sc(C)nn23)cc(OC)c1OC,11.9% (inactive)
7,CC[C@@H]1OC(=O)[C@H](C)[C@@H](O[C@H]2C[C@@](C)(OC)[C@@H](O)[C@H](C)O2)[C@H](C)[C@@H](O[C@@H]2O[C@H](C)C[C@H](N(C)C)[C@H]2O)[C@](C)(O)C[C@@H](C)[C@@H]2N[C@@H](COCCOC)O[C@H]([C@H]2C)[C@]1(C)O,106% (inactive)
8,N#Cc1ccc(NC(=O)Nc2ccc(Oc3ccc(NC(=O)Nc4ccc(C#N)cc4)cc3)cc2)cc1,35.6% (inactive)
9,Nc1c2ccccc2nc2ccccc12 (tested in a mixture with another compound),18.6% (inactive)
10,COc1cc2c(C#N)n3c(c2cc1OC)C(=O)C(c1ccccc1)Oc1ccccc1-3 (stereo not drawn),55.5% (inactive)
11,CC[C@H](C)C(=O)O[C@H]1C[C@@H](C)C=C2C=C[C@H](C)[C@H](CC[C@@H]3C[C@@H](O)CC(=O)O3)[C@H]21,87.8% (inactive)
12,O=C(/C(=C/c1cccc([N+](=O)[O-])c1)c1ccccc1)c1ccccc1,7.47% (active)
13,NC(N)=NN=c1c(=O)c2ccccc2c1=O,12.7% (inactive)
14,NS(=O)(=O)c1ccc(NC2=C(Cl)C(=O)c3ccccc3C2=O)cc1,124% (inactive)
15,COc1ccc(OC)c(NC(=O)c2cc3oc4ccccc4c3cc2O)c1,105% (inactive)
16,CCS(=O)(=O)OCCCl,106% (inactive)
17,COc1ccc(-c2csc(NC(=O)c3cc(O)c(O)c(O)c3)n2)cc1,64.4% (inactive)
18,CCCc1cc(=O)n2c(C(=O)Nc3ccccc3OC)c(C(=O)Nc3ccc(F)cc3)sc2n1,65.8% [30 µM] (inactive)
19,COc1cc(C2=NN(C(C)=O)C(c3ccc(OC(C)=O)cc3OC(C)=O)O2)c(OC(C)=O)c2ccccc12 (stereo not drawn),28.8% (inactive)
